Screening results (PubChem BioAssay)
Shown are actives, neighbours in structure and some others; about 10% of the full set was active somewhere.
FLuc inh: Firefly luciferase inhibition profiling of diverse chemical library using quantitative high-throughput screening; Luciferin 4-monooxygenase (Photinus pyralis), P08659; purified P. pyralis luciferase, luminescence, biochemical; Potency, µM (top dose mostly 115 µM), usual class: inhibitors; hit rate 2.5% among 76,000; further: nearly all actives have a fitted effect of over 65% in size
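Luminescence read by CCD imaging after purified firefly luciferase (10nM final) was added to substrate buffer holding 10uM D-luciferin and 10uM ATP, pH 7.5, pre-dosed with compound.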
NPR1 antag: Natriuretic polypeptide receptor (hNpr1) antagonism - Primary qHTS | Atrial natriuretic peptide receptor 1 (Homo sapiens), P16066 | HEK293 hNpr1 GloSensor cGMP, ANP-stimulated luminescence | Potency, µM (top dose mostly 46.3 µM), for the others: top-dose activity change, negative = inhibition, usual class: inhibitors | hit rate 1.6% among 76,000; calls by dose curve; further: nearly all actives have a fitted effect of over 60% in size
Target sequence (P16066 whole entry, looked up): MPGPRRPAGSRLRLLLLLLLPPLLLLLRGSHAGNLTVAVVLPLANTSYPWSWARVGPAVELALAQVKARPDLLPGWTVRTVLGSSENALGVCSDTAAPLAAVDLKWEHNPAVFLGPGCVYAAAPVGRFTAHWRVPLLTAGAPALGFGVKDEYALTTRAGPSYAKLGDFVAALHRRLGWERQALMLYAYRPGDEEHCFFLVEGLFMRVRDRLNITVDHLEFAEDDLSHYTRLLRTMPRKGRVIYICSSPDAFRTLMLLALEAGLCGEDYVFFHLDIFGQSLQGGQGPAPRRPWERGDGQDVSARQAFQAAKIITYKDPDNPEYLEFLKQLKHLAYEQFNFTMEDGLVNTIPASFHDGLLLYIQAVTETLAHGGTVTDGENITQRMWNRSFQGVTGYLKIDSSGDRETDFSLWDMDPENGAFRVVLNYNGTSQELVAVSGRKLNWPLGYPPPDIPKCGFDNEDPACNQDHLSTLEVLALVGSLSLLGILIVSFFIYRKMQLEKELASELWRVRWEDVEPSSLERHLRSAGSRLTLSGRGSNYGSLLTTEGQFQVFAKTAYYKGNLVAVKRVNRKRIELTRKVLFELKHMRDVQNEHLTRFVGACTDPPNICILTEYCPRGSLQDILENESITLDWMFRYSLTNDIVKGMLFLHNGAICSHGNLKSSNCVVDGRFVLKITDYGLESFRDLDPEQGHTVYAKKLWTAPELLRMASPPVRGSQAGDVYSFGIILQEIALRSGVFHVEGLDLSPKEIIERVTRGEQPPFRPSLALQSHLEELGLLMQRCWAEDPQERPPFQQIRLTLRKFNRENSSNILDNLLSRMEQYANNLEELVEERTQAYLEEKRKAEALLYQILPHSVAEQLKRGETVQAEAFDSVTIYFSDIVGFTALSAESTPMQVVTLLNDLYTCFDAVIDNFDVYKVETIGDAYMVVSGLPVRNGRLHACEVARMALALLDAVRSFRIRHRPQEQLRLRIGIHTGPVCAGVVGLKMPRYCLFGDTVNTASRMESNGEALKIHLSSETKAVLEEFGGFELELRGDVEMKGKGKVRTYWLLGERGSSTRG
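HEK293 cells stably expressing human Npr1 and cGMP GloSensor pGS-40F, loaded 2 h with 2% GloSensor reagent, given compound 30 min at room temperature. Luminescence read before and 20 min after 0.1 nM hNppA.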
3T3 cytotox: Cytotoxic Profiling in NIH 3T3 Cell Line of Diverse Libraries Using Quantitative High-Throughput Screening. NIH 3T3 viability, CellTiter-Glo ATP luminescence, 48-72 h. Potency, µM (top dose mostly 96.7 µM), for the others: at the top dose activity change, negative = cytotoxicity, actives largely listed as inhibitors. AID 1345082, 2018. hit rate 4.3% among 94,000; further: nearly all actives have a fitted effect of over 55% in size
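Luminescent ATP readout (CellTiter-Glo, 10 min RT) after 48 or 72 hr compound exposure of NIH 3T3 cells seeded at 400 cells/well in 1536-well format; quantitative HTS.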
HEK cytotox: Cytotoxic Profiling in HEK 293 Cell Line of Diverse Libraries Using Quantitative High-Throughput Screening; HEK 293 viability, ATP luminescence (CellTiter-Glo), 48-72 h; Potency, µM (titrated, usually from 115 µM), without a hit: top-dose activity change, negative = cytotoxicity, hits mostly inhibitors; hit rate 6.6% among 94,000; AID 1345083, 2018; further: nearly all actives have a fitted effect of over 60% in size
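Cytotoxicity was scored by loss of ATP-coupled luminescence (CellTiter-Glo) in HEK 293 cells. Compound treatment ran 48 or 72 hr at 37 degree Celsius, 5% CO2, 95% humidity.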
GPT2 inh: Primary qHTS assay for inhibitors of Glutamate pyruvate transaminase 2 (GPT2); hit rate 0.25% among 100,000; Potency, µM (series often up to 57.7 µM), for the others: at the highest dose activity change, negative = inhibition, usual class: inhibitors; Recombinant GPT2, coupled pyruvate oxidase/HRP Amplex Red fluorescence; Alanine aminotransferase 2 (Homo sapiens), Q8TD30; further: nearly all actives have a fitted effect of over 60% in size
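Fluorescence of coupled pyruvate oxidase/HRP/Amplex Red system (50uM Amplex, 30 min, dark) reports pyruvate formed by GPT2. Enzyme reaction: 10ng/uL GPT2, 2mM L-alanine, 250uM a-KG, 30 min room temperature, pH 7.5; 50uM AOA control.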
The depositor's hits bear a star; i = inactive; ? = inconclusive; / = no result given; [ ] = remark or other dose. Unless noted, the call rests on the fitted dose curve; in most records, active means well fitted curve in the direction sought with a large enough effect; inconclusive means small, poorly fitted or top-dose-only effect, or another doubt; inactive means no such curve, though single readings can be large; an effect the other way counts as inactive or inconclusive. On the % scale 0 is the no-effect control and ±100 the full control effect; potency means the concentration at half of the fitted maximal effect.

SMILES	FLuc inh	NPR1 antag	3T3 cytotox	HEK cytotox	GPT2 inh
CCOc1ccccc1C(=O)N1CCC(Oc2nccnc2N(C)C)C1 (stereo not given)	32µM*	0%	-5%	?	i
O=C(Nc1ccc(F)cc1F)N1C[C@@H](F)[C@@H](OCc2nc3ccccc3[nH]2)C1	i	-2%[70.6 µM]	-3%[138 µM]	0%[172 µM]	i
COc1cccc(-n2cc(CN(C)Cc3cn(-c4ccccc4)nn3)cn2)c1	i	-1%	?	32µM*	-6%
COCC1(C(=O)N2CCOC(c3ccc4cc(OC)ccc4c3)C2)CCC1 (stereo not given)	20µM*	-22%	?	?	1%
O=C1CCN(Cc2ccncc2)CCCC(C(=O)NCCCN2CCCc3ccccc32)CCN1 (stereo not given)	i	-1%	?	?	-7%
CCc1nc(CN2CCOC(c3ccc4cc(OC)ccc4c3)C2)no1 (stereo not given)	40µM*	2%	?	?	i[11.5 µM]
O=C(NCc1ccc(Cl)cc1)c1cn2cc(-c3ccc(F)cc3)sc2n1	/	/	?	28µM*	i
COCC1CN(C(C)=O)CC12CCN(C(=O)CCc1cccc(OC)c1)CC2 (stereo not given)	i	2%	i	i	-2%
COc1ccc(NC(=O)C2CCN(C(=O)c3ncn4c3COC(c3ccc(OC)cc3)C4)CC2)cc1 (stereo not given)	i	-8%	-21%	-14%	1%
O=C(C1CCCN1Cc1ccc(-c2cncnc2)cc1)N1CCC(Cc2ccccc2)CC1 (stereo not given)	/	/	?	?	i
CN(C)c1ccc2ncc(Nc3ccccc3-c3ccccc3)n2n1	?	-6%[70.6 µM]	28µM*	63µM*	i
O=[S+]1([O-])NCC2(CCCN(Cc3cnccn3)C2)Oc2ncccc21 (stereo not given)	/	/	i	i	-16%
CN1CC2(CCCN(CC3CC3)C2)c2cc(C(=O)NCCc3ccccc3)ccc21 (stereo not given)	i	-14%[70.6 µM]	79µM*	?	i
Cc1ccc(C(=O)NC2CCN(c3cc(-c4ccccc4)[nH]n3)CC2)cc1F	i	-14%	35µM*	?	-1%
O=C(CN1CCOc2c(O)cc(-c3csc4ccccc34)cc2C1)N1CCOCC1	i	-3%	?	?	i
CCCn1cc(-c2ccnc(NC3CCN(Cc4cccnc4)CC3)n2)c(C)n1	i	?	?	28µM*	4%
O=C(c1cc(C2CC2)nc2onc(C3CCNC3)c12)N1CCCCC1 (stereo not given)	/	/	i	2%	0%
Cc1nn(Cc2ccccc2)c(C)c1[C@@H]1C=C[C@@H](NC(=O)c2ccc(F)c(Cl)c2)C1	i	?	?	28µM*	-2%[88.5 µM]
COc1ccc(CN2CC[C@H](c3nc(C)no3)[C@H](NC(=O)C3CC3)C2)cc1	i	1%	0%	2%	i
COc1ccc(-c2cccc(C(=O)NCc3ccc(C(F)(F)F)cc3)c2)nn1	/	/	?	40µM*	/
COc1ccc(-c2cc3c(=O)n(CCNC(=O)Cc4ccsc4)ccn3n2)cc1	11µM*	-21%	?	?	?
CCc1nc(C)sc1C(=O)N1CCCC(c2[nH]ncc2-c2ccccc2)C1 (stereo not given)	i	-3%	?	?	-23%[11.5 µM]
COC(=O)[C@@H]1C[C@H](NC(=O)CCCc2cccs2)CN1C	i	1%	1%	-16%	2%
COc1ccc(-c2nn(-c3ccccc3)cc2CN2CCCC(C)(O)C2)c(F)c1 (stereo not given)	i	0%	?	89µM*	i[11.5 µM]
CC(C)(C)OC(=O)N1CC(NCc2cccc(-c3cccs3)c2)C1	/	/	-28%	?	i
SMILES	FLuc inh	NPR1 antag	3T3 cytotox	HEK cytotox	GPT2 inh
CC(=O)N1CCN(c2ncccc2-c2cc(-c3ccccc3)nc3c(C)noc23)CC1	i	2%[70.6 µM]	?	-24%[172 µM]	4%[88.5 µM]
COc1ccc(Nc2ccnc(N3CCCC(C(=O)NCC4CC4)C3)n2)cc1 (stereo not given)	/	/	?	?	-5%
Cc1cc(C)cc(C(=O)NC2CCN(c3cc(-c4ccccc4)[nH]n3)C2)c1 (stereo not given)	i	6%	-20%	?	-17%
CCN1c2cc(C(=O)Nc3cccc(SC)c3)ccc2C(=O)N2CCCCC21 (stereo not given)	i	1%	?	22µM*	i
CCn1cc(-c2ccc(C)cc2)cc1C(=O)NC(C)c1ccccn1 (stereo not given)	i	-7%	?	40µM*	i
CN(C)c1cccc(C(=O)Nc2ccc3ncnc(N4CCCCC4)c3c2)c1	i	-17%	?	?	5%
CC(C)CCN1CCC2(COc3ccccc3C(=O)N2)C1 (stereo not given)	i	-3%[70.6 µM]	100µM*	?	i
O=C(C1CCCCC1)N1CCC(N2C(=O)C(O)C23CCCCC3)CC1 (stereo not given)	i	-3%	-13%	-31%	?
O=C(Nc1ccccc1)N1CCC2(CC1)SCC(=O)N2c1ccc(Cl)cc1	22µM*	-4%	?	?	1%
COc1cccc(-c2cc3c(=O)n(CCNC(=O)c4cc(F)cc(F)c4)ccn3n2)c1	i	-25%	?	?	i
Cc1ccc([S+](=O)([O-])N2CCCC(C(=O)N3CCC(N4Cc5cccn5C4=O)CC3)C2)cc1 (stereo not given)	/	/	?	45µM*	i
COc1ccc(CN2CC3(CCN(C(=O)c4ccc(OC)c(F)c4)CC3)C2=O)cc1	i	1%	-25%	-23%	-2%
CCCCN1CCN(c2nc(-c3ccccc3)nc3c2CCNC3)CC1=O	i	-1%	?	79µM*	-2%
CC(=O)Nc1ccc2c(c1)CCC(=O)N2CC(C)C	i	0%	-5%	3%	0%
CC(C)N1CCCC2(CCN(C(=O)c3cccc4nccnc34)C2)C1=O (stereo not given)	i	1%	-12%	-6%	-24%
CC(C)NC(=O)NC1CCN(Cc2ccc(-c3ccsc3)cc2)C1 (stereo not given)	/	/	-15%	i	3%
CC(=O)Nc1ccc(CN2CCN3C(=O)N(C)C[C@H]3C2)cc1	i	5%[70.6 µM]	5%[174 µM]	-5%[172 µM]	-9%[88.5 µM]
COc1cc(F)ccc1-c1cc(-c2cn[nH]c2)c2cncn2c1	i	-11%[70.6 µM]	32µM*	?	-3%[88.5 µM]
